Source: PubChem BioAssay
“And” between values parts separate entries of the source, which are not always exact repeats. Equal values may be shown once. More than one record can exist for a structure, and the calls need not agree. The source made the active and inactive calls. Cut-off read from the data, not from the text of the source, unless noted: active = inhibition above about 33%; inactive = the rest.

Experiments:
[1] = target: Nuclear receptor coactivator 3 (Homo sapiens) (UniProt Q9Y6Q9); experiment: NCOA3 GAL4-fusion reporter inhibition – cell-based, luminescence, quadruplicate, confirmation (AID 588792;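 active = mean inhibition over 43.08%, the solvent-only control mean plus 3 SD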;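 note: 0% = DMSO treated cells and 100% = gossypol at 36 µM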); details: HEK293 GAL4-SRC3 luciferase reporter, at 3.6 µM, stronger effect = higher value
Chain of Nuclear receptor coactivator 3 (Homo sapiens) (Q9Y6Q9 whole entry, looked up, the tested form may be a part): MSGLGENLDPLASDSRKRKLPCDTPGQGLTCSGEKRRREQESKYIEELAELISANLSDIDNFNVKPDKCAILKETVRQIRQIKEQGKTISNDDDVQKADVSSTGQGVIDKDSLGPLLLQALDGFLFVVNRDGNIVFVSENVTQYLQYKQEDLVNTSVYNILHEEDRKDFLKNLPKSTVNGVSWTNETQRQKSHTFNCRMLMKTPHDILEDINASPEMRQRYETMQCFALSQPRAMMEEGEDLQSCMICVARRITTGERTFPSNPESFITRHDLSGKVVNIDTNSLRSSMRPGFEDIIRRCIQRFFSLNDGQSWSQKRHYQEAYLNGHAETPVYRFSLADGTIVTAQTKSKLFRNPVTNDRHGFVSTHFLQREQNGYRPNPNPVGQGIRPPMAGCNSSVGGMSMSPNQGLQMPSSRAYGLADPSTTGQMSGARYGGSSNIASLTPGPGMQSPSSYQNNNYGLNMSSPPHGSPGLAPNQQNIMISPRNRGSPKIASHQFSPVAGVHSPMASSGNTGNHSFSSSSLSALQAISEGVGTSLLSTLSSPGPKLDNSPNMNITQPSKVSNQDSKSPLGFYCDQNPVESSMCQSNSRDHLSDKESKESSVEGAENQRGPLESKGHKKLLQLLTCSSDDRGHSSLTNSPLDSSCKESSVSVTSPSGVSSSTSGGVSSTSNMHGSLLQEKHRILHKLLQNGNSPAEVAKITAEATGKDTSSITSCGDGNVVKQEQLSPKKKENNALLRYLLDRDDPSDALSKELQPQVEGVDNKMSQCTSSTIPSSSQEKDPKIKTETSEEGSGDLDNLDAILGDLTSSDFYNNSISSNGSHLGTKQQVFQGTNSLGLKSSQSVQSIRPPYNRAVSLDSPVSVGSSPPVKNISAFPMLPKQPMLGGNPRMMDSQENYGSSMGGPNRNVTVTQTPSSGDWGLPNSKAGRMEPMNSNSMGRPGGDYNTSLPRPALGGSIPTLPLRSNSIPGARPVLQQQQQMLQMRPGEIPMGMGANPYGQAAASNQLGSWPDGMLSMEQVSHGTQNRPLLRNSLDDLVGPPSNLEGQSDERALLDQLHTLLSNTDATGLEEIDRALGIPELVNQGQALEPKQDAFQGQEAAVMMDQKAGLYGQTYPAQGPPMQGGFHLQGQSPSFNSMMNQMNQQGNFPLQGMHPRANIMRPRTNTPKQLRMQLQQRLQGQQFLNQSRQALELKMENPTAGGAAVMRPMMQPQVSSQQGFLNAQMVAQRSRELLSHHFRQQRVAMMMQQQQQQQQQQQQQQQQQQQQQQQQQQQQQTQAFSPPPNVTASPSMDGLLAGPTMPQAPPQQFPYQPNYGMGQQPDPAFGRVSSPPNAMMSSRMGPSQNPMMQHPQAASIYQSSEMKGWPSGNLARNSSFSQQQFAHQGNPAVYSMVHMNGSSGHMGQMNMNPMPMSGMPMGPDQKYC

[2] = test system: transactivating tegument protein VP16 (Human herpesvirus 1), Gal4-VP16 luciferase reporter; experiment: repression of VP16-driven luciferase reporter – cell-based, luminescence, high throughput, counter-screen for SRC3 inhibitor project (AID 588794; in the data active = inhibition above about 30%); details: mammalian cells, at 3.6 µM, stronger effect = higher value
[3] = target: Nuclear receptor coactivator 1 (Homo sapiens) (UniProt Q15788); experiment: NCOA1 GAL4-fusion reporter inhibition – cell-based, luminescence, quadruplicate, confirmation (AID 588820;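 active = mean inhibition above 46.68%, the untreated control wells mean plus 3 SD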;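 note: 0% = DMSO wells and 100% = gossypol 36 µM treated wells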); details: HEK293 GAL4-SRC1 luciferase reporter, at 3.6 µM, stronger effect = higher value
Chain of Nuclear receptor coactivator 1 (Homo sapiens) (Q15788 whole entry, looked up, the tested form may be a part): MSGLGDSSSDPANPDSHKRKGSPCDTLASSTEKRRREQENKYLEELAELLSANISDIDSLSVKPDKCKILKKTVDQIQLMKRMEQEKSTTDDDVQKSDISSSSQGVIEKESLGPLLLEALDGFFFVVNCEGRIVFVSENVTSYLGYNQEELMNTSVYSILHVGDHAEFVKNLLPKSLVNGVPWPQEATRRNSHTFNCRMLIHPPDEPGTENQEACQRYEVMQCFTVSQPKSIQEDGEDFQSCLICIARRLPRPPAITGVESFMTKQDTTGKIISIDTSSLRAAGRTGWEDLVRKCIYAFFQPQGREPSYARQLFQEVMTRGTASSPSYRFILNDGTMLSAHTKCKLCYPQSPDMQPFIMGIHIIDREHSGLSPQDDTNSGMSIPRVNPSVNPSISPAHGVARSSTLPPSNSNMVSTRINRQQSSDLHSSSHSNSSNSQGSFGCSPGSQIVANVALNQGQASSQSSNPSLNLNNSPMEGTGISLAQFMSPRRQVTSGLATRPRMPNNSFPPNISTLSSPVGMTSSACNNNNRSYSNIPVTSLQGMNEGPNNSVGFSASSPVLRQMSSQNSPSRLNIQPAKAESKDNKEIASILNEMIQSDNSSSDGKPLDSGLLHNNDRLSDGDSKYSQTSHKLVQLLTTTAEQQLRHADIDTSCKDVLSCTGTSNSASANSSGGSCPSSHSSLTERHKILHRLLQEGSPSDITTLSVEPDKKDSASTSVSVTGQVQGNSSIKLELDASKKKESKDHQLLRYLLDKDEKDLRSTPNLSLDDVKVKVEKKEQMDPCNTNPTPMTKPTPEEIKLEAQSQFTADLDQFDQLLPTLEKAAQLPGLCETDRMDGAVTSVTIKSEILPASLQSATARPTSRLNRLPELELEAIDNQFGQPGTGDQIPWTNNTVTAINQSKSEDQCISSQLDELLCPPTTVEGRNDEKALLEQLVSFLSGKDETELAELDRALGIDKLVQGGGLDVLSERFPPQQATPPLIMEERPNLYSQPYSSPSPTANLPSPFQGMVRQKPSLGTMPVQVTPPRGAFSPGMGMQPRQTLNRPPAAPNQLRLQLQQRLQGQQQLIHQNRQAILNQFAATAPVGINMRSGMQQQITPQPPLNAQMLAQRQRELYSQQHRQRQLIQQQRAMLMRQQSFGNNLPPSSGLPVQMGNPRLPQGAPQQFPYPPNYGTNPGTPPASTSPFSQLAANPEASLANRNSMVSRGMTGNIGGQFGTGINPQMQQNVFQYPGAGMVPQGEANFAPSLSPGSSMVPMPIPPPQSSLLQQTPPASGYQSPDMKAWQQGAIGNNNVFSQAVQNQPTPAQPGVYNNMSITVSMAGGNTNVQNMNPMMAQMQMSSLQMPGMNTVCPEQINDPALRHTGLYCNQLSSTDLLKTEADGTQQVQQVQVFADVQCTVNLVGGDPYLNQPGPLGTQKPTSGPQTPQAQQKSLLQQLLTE

[4] = repression of VP16-driven luciferase reporter – cell-based, luminescence, high throughput, counter-screen for SRC1 inhibitor project (AID 588824; in the data active = inhibition above about 25%); details: cell-based VP16 transactivation luciferase luminescence; at 3.6 µM; stronger effect = higher value
[5] = StAR promoter reporter inhibitors, counter-screen for LRH-1 inverse agonist project, cell-based, luminescence, high throughput (AID 651611; in the data active = inhibition above about 28%); details: StAR promoter luciferase reporter counterscreen, at 3.6 µM, stronger effect = higher value
[6] = target: Nuclear receptor subfamily 5 group A member 2 (Homo sapiens) (UniProt O00482); experiment: NR5A2 activity suppression in reporter cells – cell-based, luminescence, confirmation (AID 651613; in the data active = inhibition above about 42%;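 note: HEK293T cells co-transfected with LRH-1 and StAR promoter luciferase reporter; 0% = vehicle wells and 100% = parental cells lacking receptor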); details: cell-based LRH-1 luciferase reporter, inverse agonism; at 3.6 µM; stronger effect = higher value
Chain of Nuclear receptor subfamily 5 group A member 2 (Homo sapiens) (O00482 whole entry, looked up): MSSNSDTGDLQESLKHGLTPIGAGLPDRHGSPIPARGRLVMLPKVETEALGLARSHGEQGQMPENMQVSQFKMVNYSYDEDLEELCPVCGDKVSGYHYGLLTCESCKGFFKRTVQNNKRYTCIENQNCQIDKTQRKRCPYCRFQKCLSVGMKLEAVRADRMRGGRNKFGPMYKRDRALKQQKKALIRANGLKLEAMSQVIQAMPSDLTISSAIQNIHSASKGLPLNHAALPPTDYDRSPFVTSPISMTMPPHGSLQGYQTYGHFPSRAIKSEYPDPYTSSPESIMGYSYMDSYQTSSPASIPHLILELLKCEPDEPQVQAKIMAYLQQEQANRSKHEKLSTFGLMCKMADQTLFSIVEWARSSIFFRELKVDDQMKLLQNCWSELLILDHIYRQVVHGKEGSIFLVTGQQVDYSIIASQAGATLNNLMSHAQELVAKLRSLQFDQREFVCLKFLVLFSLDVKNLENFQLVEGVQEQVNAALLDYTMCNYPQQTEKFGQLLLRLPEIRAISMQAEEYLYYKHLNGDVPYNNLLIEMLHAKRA

[7] = target: Steroidogenic factor 1 (Homo sapiens) (UniProt Q13285); experiment: inverse agonism at SF1 nuclear receptor – cell-based, luminescence, high throughput, counter-screen for LRH-1 inverse agonist project (AID 651614; in the data active = inhibition above about 44%;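 note: cells cotransfected with StAR promoter reporter and SF1 expression vector; 0% = vehicle on cells with receptor and 100% = vehicle on cells lacking receptor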); details: cell-based SF1 luciferase reporter, at 3.6 µM, stronger effect = higher value
Chain of Steroidogenic factor 1 (Homo sapiens) (Q13285 whole entry, looked up, the tested form may be a part): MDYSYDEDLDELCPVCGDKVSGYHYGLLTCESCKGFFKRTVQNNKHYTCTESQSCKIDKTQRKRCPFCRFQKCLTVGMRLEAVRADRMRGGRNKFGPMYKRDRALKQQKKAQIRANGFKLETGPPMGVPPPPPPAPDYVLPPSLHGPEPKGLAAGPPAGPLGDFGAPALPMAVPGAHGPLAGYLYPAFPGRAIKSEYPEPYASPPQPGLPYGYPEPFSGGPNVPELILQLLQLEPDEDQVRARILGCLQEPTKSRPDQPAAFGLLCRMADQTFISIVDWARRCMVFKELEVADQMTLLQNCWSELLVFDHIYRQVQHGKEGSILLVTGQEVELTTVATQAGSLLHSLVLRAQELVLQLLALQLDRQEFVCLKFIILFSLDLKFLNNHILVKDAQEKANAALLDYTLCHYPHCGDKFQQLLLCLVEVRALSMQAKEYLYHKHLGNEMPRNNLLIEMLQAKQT

[8] = compounds suppressing VP16-driven luciferase signal – cell-based, luminescence, high throughput, counter-screen for LRH-1 inverse agonist project (AID 651615); details: Gal4-VP16 luciferase reporter cells, at 3.6 µM, stronger effect = higher value

| SMILES | inhibition [1] | inhibition [2] | inhibition [3] | inhibition [4] | inhibition [5] | inhibition [6] | inhibition [7] | inhibition [8] |
| --- | --- | --- | --- | --- | --- | --- | --- | --- |
| CC(=NNC(=S)Nc1ccccc1Cl)c1ccccn1 | 41.9% (inactive) | 71.8% (active) | 18.6% (inactive) | 73% (active) | 84.3% (active) | 106% (active) | 91.1% (active) | 83.9% (active) |
| COc1cc(C=NO)nc(-c2ccccn2)c1 | 78.2% (active) | 43.5% (active) | 54% (active) | 36.5% (active) | 85.6% (active) | 96% (active) | 76.9% (active) | 45.7% (active) |
| NC(=S)NN=Cc1nccc2c(C(F)(F)F)cccc12 | 86.8% (active) | 69.7% (active) | 63.9% (active) | 56.4% (active) | 89.7% (active) | 100% (active) | 93.2% (active) | 66.5% (active) |
| Nc1nc(N)nc(-c2cc(O)ccc2O)n1 | 78.4% (active) | 53.5% (active) | 74.7% (active) | 43.7% (active) | 41.7% (active) | 45.4% (active) | 65.9% (active) | 57.1% (active) |
| COc1cc(C2c3cc4c(cc3C(OC3OC5COC(c6cccs6)OC5C(O)C3O)C3COC(=O)C23)OCO4)cc(OC)c1O (stereo not drawn) | 72.2% (active) | -8.11% (inactive) | 26% (inactive) | -26.7% (inactive) | 73.9% (active) | 82.6% (active) | 54.5% (active) | -36.1% (inactive) |
| COc1ccccc1N1CCN(Cc2cc(Br)c(O)c3ncccc23)CC1 | 21.4% (inactive) | 3.52% (inactive) | -1.06% (inactive) | -1.42% (inactive) | 23.9% (inactive) | 23.9% (inactive) | 42.8% (active) | 21.7% (inactive) |
| N#Cc1cc2c(nc1SCC(=O)N1CCOCC1)CCCCC2 | 21.1% (inactive) | 21.5% (inactive) | -34.5% (inactive) | -17.9% (inactive) | -55% (inactive) | -116% (inactive) | -87.7% (inactive) | -62.9% (inactive) |
| COc1ccccc1-n1c(-c2ccccc2)c[n+]2c1CCc1ccccc1-2 | 47.9% (active) and 39.9% (inactive) | 72.8% (active) and 57.1% (active) | 39.1% (inactive) and 29.1% (inactive) | 73.8% (active) and 53.7% (active) | 58.2% (active) and 36.6% (active) | 96.8% (active) and 84.2% (active) | 84.2% (active) and 76% (active) | 83.9% (active) and 70.9% (active) |
| CC(=NNC(=S)Nc1ccccc1)c1ccccn1 | 41% (inactive) | 70.5% (active) | -15.4% (inactive) | 67.8% (active) | 78.3% (active) | 101% (active) | 90% (active) | 85.6% (active) |
| CC[n+]1c(C=C2C=C(C)OC(C)=C2)sc2ccccc21 | 42.2% (inactive) | 67.2% (active) | 40.9% (inactive) | 71.5% (active) | 70.3% (active) | 108% (active) | 85% (active) | 92.9% (active) |
| Cc1ccc(S(=O)(=O)N(C)C)cc1NC(=O)c1cncc(Br)c1 | 22.1% (inactive) | 5.79% (inactive) | 8.59% (inactive) | 0.1% (inactive) | 44.1% (active) | 43% (active) | 47.6% (active) | 19.7% (inactive) |
| COCCn1c(C)cc(C2=NNC(=Nc3ccccc3)SC2)c1C | -62.4% (inactive) | -40.8% (inactive) | -119% (inactive) | -64% (inactive) | -73.4% (inactive) | -77.6% (inactive) | -67.8% (inactive) | -136% (inactive) |
| Cc1ccnc2c1ccc1c(C)ccnc12 | 86.2% (active) | 54.3% (active) | 73.3% (active) | 61.9% (active) | 88.8% (active) | 108% (active) | 87% (active) | 65.1% (active) |
| Cc1cc(C(C)(C)C)cc(C)c1C[n+]1ccc2ccccc2c1 | 41.4% (inactive) | 59.3% (active) | 11.7% (inactive) | 53.3% (active) | 30.7% (active) | 99.2% (active) | 69.1% (active) | 72.7% (active) |
| N=c1c2c(-c3ccccc3)c(-c3ccccc3)n(Cc3ccccc3)c2ncn1CCO | 26.6% (inactive) | 61% (active) | 39.8% (inactive) | 57.8% (active) | 57.2% (active) | 71.5% (active) | 73.1% (active) | 77.4% (active) |
| c1cc(CNc2ccc3c(c2)OCCO3)ccn1 | -1.65% (inactive) | -11.2% (inactive) | -6.52% (inactive) | -0.58% (inactive) | 10% (inactive) | 2.45% (inactive) | 14.8% (inactive) | -8.35% (inactive) |
